# Test results taken from PubChem BioAssay.
# Calls of active or inactive are those of the source.
# Columns and labels:
# [1] = binders of probe aFSTL3 on microarray, primary screen, stem cell growth factor project, biochemical, small-molecule microarray, fluorescence 635/667 (AID 1064); settings: higher = more signal;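 further: measures binding of the biotinylated anti-FSTL3 antibody to printed compounds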
# [2] = binders from COS7 lysate, DM2A8 probe, primary screen, torsin A project, cell lysate, small-molecule microarray, fluorescence 635/667 (AID 1065); settings: higher = more signal, COS7 lysate expressing mutant human TOR1A
# [3] = binders of probe aFGF2 on microarray, primary screen, stem cell growth factor project, biochemical, small-molecule microarray, fluorescence 635/667 (AID 1067); settings: higher = more signal;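 further: measures binding of biotinylated aFGF2 protein to printed compounds on slides; z-score merges feature fluorescence and signal-to-noise across triplicate slides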
# [4] = binders of probe aFGF10 on microarray, primary screen, stem cell growth factor project, biochemical, small-molecule microarray, fluorescence 635/667 (AID 1071); settings: higher = more signal;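 further: score merges 667 nm spot intensity and signal to noise from triplicate slides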
# [5] = biological target: Neurogenic locus notch homolog protein 2 (Homo sapiens) (UniProt Q04721); experiment: Notch2 binders on small-molecule microarrays, primary screen, biochemical, small-molecule microarray, 635 nm fluorescence, stem cell growth factors (AID 1073); settings: Notch2 binding, higher = more signal
# Sequence of Neurogenic locus notch homolog protein 2 (Homo sapiens) (Q04721 whole entry, looked up, canonical isoform): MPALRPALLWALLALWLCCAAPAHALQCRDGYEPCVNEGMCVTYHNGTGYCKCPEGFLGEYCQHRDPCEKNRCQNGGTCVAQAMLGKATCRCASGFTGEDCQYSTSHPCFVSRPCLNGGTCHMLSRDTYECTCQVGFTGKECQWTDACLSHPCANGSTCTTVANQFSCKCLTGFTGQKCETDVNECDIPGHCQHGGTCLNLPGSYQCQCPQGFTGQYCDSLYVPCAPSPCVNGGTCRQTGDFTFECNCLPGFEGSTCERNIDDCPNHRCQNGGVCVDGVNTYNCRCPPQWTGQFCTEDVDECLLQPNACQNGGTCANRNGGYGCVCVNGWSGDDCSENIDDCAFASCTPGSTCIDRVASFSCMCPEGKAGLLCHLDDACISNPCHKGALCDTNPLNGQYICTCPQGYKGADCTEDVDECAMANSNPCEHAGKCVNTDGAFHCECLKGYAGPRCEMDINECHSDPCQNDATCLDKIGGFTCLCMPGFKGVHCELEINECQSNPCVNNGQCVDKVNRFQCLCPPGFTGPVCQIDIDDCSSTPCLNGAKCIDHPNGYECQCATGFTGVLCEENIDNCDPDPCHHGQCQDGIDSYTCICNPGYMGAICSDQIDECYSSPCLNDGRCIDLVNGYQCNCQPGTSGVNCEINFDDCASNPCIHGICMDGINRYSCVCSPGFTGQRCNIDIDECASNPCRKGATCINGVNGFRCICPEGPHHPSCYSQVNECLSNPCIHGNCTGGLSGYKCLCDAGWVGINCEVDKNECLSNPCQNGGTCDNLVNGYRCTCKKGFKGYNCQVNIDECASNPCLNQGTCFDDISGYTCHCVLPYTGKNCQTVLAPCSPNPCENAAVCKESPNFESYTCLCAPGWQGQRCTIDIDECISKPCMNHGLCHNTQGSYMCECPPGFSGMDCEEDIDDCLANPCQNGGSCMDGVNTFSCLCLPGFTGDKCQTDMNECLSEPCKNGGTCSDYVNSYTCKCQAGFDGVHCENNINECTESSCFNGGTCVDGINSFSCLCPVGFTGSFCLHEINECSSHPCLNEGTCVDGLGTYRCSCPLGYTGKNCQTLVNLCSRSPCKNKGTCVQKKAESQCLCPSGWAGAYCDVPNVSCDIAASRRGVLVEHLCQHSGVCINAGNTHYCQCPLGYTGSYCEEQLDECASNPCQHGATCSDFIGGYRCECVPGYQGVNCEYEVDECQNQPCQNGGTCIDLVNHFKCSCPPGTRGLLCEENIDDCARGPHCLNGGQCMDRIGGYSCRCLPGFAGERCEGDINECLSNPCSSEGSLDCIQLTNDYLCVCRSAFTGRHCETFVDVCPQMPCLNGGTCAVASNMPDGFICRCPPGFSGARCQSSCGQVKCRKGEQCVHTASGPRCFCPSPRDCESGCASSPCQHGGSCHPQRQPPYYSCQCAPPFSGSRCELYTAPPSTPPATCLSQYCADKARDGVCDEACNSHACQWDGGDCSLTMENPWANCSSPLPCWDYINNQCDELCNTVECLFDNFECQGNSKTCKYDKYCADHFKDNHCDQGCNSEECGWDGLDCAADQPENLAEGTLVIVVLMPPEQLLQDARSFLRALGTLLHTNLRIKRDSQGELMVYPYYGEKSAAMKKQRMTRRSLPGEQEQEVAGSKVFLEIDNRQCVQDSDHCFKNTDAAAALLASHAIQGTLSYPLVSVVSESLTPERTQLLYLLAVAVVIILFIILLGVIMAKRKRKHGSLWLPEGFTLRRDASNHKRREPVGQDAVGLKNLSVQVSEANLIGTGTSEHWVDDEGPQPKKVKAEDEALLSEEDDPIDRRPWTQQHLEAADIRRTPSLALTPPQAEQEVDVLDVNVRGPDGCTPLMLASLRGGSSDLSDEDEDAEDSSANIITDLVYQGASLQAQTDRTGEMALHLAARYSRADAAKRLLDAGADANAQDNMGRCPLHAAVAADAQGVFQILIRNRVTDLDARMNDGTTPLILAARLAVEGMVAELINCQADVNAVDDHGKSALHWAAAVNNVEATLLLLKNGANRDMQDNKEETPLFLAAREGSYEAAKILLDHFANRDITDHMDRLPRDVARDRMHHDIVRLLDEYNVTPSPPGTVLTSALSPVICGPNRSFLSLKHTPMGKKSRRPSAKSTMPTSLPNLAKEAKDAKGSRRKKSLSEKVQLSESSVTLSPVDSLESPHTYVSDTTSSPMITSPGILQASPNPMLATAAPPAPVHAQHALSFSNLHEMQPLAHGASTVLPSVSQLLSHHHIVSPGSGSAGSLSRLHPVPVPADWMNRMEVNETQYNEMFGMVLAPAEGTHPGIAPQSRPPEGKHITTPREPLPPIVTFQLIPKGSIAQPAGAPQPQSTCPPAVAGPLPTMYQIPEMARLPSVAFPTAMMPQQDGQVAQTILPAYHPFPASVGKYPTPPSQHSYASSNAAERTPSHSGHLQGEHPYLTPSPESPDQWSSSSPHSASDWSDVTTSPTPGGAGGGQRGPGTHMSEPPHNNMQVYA
# [6] = biological target: Pro-neuregulin-1, membrane-bound isoform (Homo sapiens) (UniProt Q02297); experiment: NRG1 binders on small-molecule microarrays, primary screen, psychiatric disease protein project, biochemical, small-molecule microarray, fluorescence 635/667 (AID 1075); settings: NRG1 binding, 635 nm fluorescence, higher = more signal;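 further: score combines 667 nm spot fluorescence with signal to noise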
# Sequence of Pro-neuregulin-1, membrane-bound isoform (Homo sapiens) (Q02297 whole entry, looked up, the tested form may be a part, canonical isoform): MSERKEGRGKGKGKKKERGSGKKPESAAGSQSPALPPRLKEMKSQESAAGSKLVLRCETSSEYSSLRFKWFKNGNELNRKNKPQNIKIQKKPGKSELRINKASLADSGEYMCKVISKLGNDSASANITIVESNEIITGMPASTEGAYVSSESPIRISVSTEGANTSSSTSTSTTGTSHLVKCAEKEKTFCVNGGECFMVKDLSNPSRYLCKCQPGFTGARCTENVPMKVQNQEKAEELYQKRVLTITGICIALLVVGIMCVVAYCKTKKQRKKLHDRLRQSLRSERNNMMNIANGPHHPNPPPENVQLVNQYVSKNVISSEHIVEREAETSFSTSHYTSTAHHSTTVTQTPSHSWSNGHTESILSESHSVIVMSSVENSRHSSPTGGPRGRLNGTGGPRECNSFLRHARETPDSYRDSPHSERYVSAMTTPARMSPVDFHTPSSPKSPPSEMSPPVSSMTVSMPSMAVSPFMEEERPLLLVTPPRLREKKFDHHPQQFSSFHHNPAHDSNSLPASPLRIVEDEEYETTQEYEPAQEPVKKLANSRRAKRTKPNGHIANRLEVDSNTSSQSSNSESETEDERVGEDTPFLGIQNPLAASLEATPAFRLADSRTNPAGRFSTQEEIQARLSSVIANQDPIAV
# [7] = tested on: Neuregulin-1 EGF-like domain; experiment: binders of neuregulin-1 EGF-like domain, primary screen, biochemical, small-molecule microarray, 635 nm fluorescence (AID 1081); settings: small-molecule microarray binding, higher = more signal;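 further: binding of the protein to compounds printed on small-molecule microarray slides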
# [8] = FRG1 promoter luciferase signal modulators, primary screen, FRG1 inhibition for FSHD, cell-based, C2C12 myotubes, firefly/Renilla luciferase, luminescence (AID 1084); settings: higher = more signal, called active from +8 up or from −8 down
# [9] = binders of probe aFST on microarray, primary screen, stem cell growth factor project, biochemical, small-molecule microarray, fluorescence 635/667 (AID 1086); settings: higher = more signal;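 further: score merges 667 nm fluorescence with signal-to-noise of each printed compound spot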
# [10] = binders of probe aHhip on microarray, primary screen, stem cell growth factor project, biochemical, small-molecule microarray, fluorescence 635/667 (AID 1087); settings: higher = more signal;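 further: score merges spot fluorescence at 667nm with spot signal to noise ratio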
# [11] = tested on: PRMT1 (protein arginine N-methyltransferase 1); experiment: PRMT1 binders on small-molecule microarrays, primary screen, biochemical, small-molecule microarray, 635 nm fluorescence (AID 1088); settings: small-molecule microarray binding, higher = more signal;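 further: binding of Prmt1 protein to compounds spotted on small-molecule microarray slides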
# [12] = yeast growth modulation, basal conditions, primary screen, YJM789 clinical isolate, OD600, 24 h (AID 1089);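 further: growth of clinical yeast isolate S. cerevisiae YJM 789 seeded 1000 cells per well; test concentration not given here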; settings: S. cerevisiae YJM789 growth, higher = more signal, called active from +8 up or from −8 down
# [13] = fission yeast growth modulation, primary screen, strain 972, OD600, 24 h, no modulator (AID 1090);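 further: basal condition with compound alone and no growth modifier present; test concentration not given here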; settings: S. pombe 972 growth, higher = more signal, called active from +8 up or from −8 down
# [14] = S. cerevisiae growth modulation with rapamycin, primary screen, strain BY4716, OD600, 96 h (AID 1091); settings: higher = more signal, called active from +8 up or from −8 down; further: test concentration not given here
# [15] = biological target: Torsin-1A-interacting protein 2 (Homo sapiens) (UniProt Q8NFQ8); experiment: LULL1 binders on small-molecule microarray, primary screen, cell lysate, human LULL1 lysate, 635/667 nm fluorescence (AID 1092); settings: hLULL1 lysate binding, 635 nm fluorescence, higher = more signal;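 further: probe is lysate of COS7 cells overexpressing human LULL1; score merges per-feature 667 nm fluorescence with signal-to-noise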
# Sequence of Torsin-1A-interacting protein 2 (Homo sapiens) (Q8NFQ8 whole entry, looked up): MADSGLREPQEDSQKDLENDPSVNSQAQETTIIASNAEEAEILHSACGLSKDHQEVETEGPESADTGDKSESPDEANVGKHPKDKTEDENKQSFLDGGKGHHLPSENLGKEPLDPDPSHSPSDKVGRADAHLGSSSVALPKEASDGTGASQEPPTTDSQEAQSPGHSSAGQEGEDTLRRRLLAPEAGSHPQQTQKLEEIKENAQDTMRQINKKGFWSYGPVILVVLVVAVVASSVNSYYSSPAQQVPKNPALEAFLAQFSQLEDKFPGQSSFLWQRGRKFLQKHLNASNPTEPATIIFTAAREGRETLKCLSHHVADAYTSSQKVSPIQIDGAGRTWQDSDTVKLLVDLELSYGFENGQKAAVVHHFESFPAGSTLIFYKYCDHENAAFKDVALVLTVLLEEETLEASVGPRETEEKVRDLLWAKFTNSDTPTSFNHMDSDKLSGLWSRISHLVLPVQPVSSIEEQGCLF
# [16] = E. coli growth modulation, two-sided OD650, primary screen, E. coli filamentation project, strain DRC41, 24 h (AID 1093); settings: OD650, 24 h, higher = more signal, called active from +8 up or from −8 down;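 further: MC1000 strain lacking acrAB efflux and sulA so SOS filamentation is blocked; test concentration not given here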
# [17] = small-molecule microarray binders of probe aLefty2, primary screen, biochemical, biotinylated probe, 635/667 nm fluorescence (AID 1094); settings: higher = more signal;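 further: score merges spot fluorescence near 667 nm with spot signal-to-noise ratio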
# [18] = tested on: Noggin (protein binding on small-molecule microarray); experiment: Noggin binders on small-molecule microarray, primary screen, biochemical, 635/667 nm fluorescence (AID 1095); settings: 635 nm fluorescence, higher = more signal;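 further: score merges 667 nm feature fluorescence with signal to noise over triplicate slides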
# [19] = biological target: Neurogenic locus notch homolog protein 3 (Homo sapiens) (UniProt Q9UM47); experiment: NOTCH3 binders on small-molecule microarray, primary screen, biochemical, 635/667 nm fluorescence (AID 1096); settings: NOTCH3 binding, 635 nm fluorescence, higher = more signal
# [20] = small-molecule microarray binders of probe aEGFR, primary screen, biochemical, biotinylated probe, 635/667 nm fluorescence (AID 1097); settings: higher = more signal;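 further: probe is a biotinylated anti-EGFR antibody binding compounds printed on slides; score combines fluorescence near 667 nm and signal to noise of each spot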
Compound,composite z-score [1],composite z-score [2],composite z-score [3],composite z-score [4],composite z-score [5],composite z-score [6],composite z-score [7],z-score [8],composite z-score [9],composite z-score [10],composite z-score [11],z-score [12],z-score [13],z-score [14],composite z-score [15],z-score [16],composite z-score [17],composite z-score [18],composite z-score [19],composite z-score [20]
CN(C)C(=O)[C@]1(CCC(=O)OC(C)(C)C)N=C(c2ccc(OCCCO)cc2)O[C@@H]1c1ccccc1CN=[N+]=[N-],0.292,1.28,0.485,0.488,0.934,1.89,1.15,3.58 (inactive),1.34,-0.476,1.18,-0.299 (inactive),-1.65 (inactive),-0.619 (inactive),3.81,0.682 (inactive),0.0987,0.717,-0.162,-0.149
CCOC(=O)C[C@H]1[C@H](OC(=O)Cc2ccc3c(c2)OCO3)[C@@H](NC(=O)c2ccc3ccccc3n2)c2cc(OCCCO)ccc2N1C(=O)c1ccccc1,-0.0059,0.111,0.051,0.202,0.64,0.405,-0.111,1.15 (inactive),0.23,-0.069,0.299,0.131 (inactive),-0.931 (inactive),0.336 (inactive),0.604,0.887 (inactive),0.0209,0.257,0.363,-0.0039
C#CCN(Cc1ccccc1Br)[C@H](/C=C/c1ccccc1)[C@@H](O)Cc1ccccc1,1.6,-0.145,-0.164,-0.738,-1.09,-0.316,-0.289,-2.05 (inactive),-0.722,0.0373,-0.384,0.737 (inactive),-12.7 (active),1.38 (inactive),0.98,1.44 (inactive),0.195,-1.24,-0.623,-0.397
COC(=O)C/C=C/C[C@]1(O)C(=O)N(C)c2ccccc21,-0.408,0.598,-0.148,-0.294,0.223,-0.419,0.797,-1.59 (inactive),0.164,-0.0708,0.756,-1.73 (inactive),-1.35 (inactive),-1.02 (inactive),0.423,1.48 (inactive),-0.186,0.739,0.434,-0.0805
COc1ccc([C@H]2OC[C@@H]3C[C@H](Cc4ccccc4)C(=O)N32)cc1,-0.458,0.7,-0.0376,0.219,0.423,-0.465,0.684,0.18 (inactive),0.277,0.107,-0.476,1.35 (inactive),-2 (inactive),0.861 (inactive),0.449,-0.238 (inactive),-0.155,0.614,0.363,-0.0978
[N-]=[N+]=Nc1ccccc1[C@H]1OC(c2ccc(OCCCO)cc2)=N[C@@]1(Cc1ccccc1)C(=O)NCCN1CCOCC1,0.701,0.584,0.178,1.19,1.65,1.96,1.39,0.0219 (inactive),1.66,-0.106,1.57,0.0597 (inactive),-1.75 (inactive),1.72 (inactive),3.23,1.06 (inactive),0.363,1.36,1.05,0.688
Cc1ccc(S[C@]2(C(=O)NCC(F)(F)F)CC(=O)N(Cc3cc(C(F)(F)F)cc(C(F)(F)F)c3)[C@@H]2c2ccc(CO)cc2)cc1,-0.26,-1.74,-0.133,-0.232,-0.995,1.09,-0.353,0.0697 (inactive),-0.234,-0.0994,1.31,0.0966 (inactive),-0.322 (inactive),-1.53 (inactive),1.79,-0.002 (inactive),-0.152,-0.556,-0.133,-0.181
CCOC(=O)C[C@H]1[C@H](OC(=O)Cc2ccc3c(c2)OCO3)[C@@H](NC(=O)c2ccc3ccccc3n2)c2cc(OCCCO)ccc2N1C(=O)c1ccc2ccccc2n1,-0.5,0.185,-0.103,1.03,0.568,0.54,1.01,-2.11 (inactive),0.37,0.171,0.755,-2.47 (inactive),-1.99 (inactive),-0.727 (inactive),1.03,2.22 (inactive),-0.0708,0.719,0.497,-0.124
CCCC=C(CCC)[C@@H](NS(=O)(=O)c1ccc(C(F)(F)F)cc1)c1ccccc1,-0.0179,-0.0296,0.143,-0.0601,0.0998,-0.152,0.428,1.75 (inactive),0.302,0.37,0.907,1.22 (inactive),1.46 (inactive),3.03 (inactive),1.41,-1.74 (inactive),0.0749,-0.0917,0.275,-0.0415
COCCCNC(=O)[C@@H]1c2ccccc2C(=O)N(C(C)C)[C@H]1c1ccc(CO)cc1,0.312,0.355,-0.051,-0.373,0.0446,0.576,0.763,-0.215 (inactive),0.0241,-0.249,-0.325,0.602 (inactive),0.439 (inactive),0.395 (inactive),-0.719,-0.214 (inactive),0.0321,0.523,-0.406,-0.02
